Reference: PubChem BioAssay (NCATS)
Records with an inconclusive call do not appear. A call without a number means that no potency is given here. Values without a mark were called inactive. Active and inactive are the calls of the source. The call rests on the fitted dose curve; in most records, active means well fitted curve in the direction sought with a large enough effect; inconclusive means small, poorly fitted or top-dose-only effect, or another doubt; inactive means no such curve, though single readings can be large; an effect the other way counts as inactive or inconclusive.

Columns and labels:
[1] = Quantitative highthroughput screen to assess conditional lethalithy of NOMO1 cells grown in RPMI1640 with untreated serum (RPMI+s) (AID 1963876); further: nearly all actives have a fitted effect of over 35% in size; further: potency means the concentration at half of the fitted maximal effect
Procedure, shortened: (§1)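 Each medium arm—HPLM with 10% dialyzed FBS, or RPMI1640 with 5 mM glucose and 10% untreated or dialyzed FBS—was screened against an 11-point, 3-fold compound titration for 48 h at 37 °C, with CellTiter-Glo luminescence as endpoint.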

[2] = Quantitative highthroughput screen to assess conditional lethalithy of NOMO1 cells grown in RPMI1640 with dialyzed fetal bovine serum (RPMI+ds) (AID 1963877); further: nearly all actives have a fitted effect of over 30% in size; further: potency means the concentration at half of the fitted maximal effect; on viability: series mostly up to about 46 µM
Procedure, shortened: as §1

[3] = Quantitative highthroughput screen to assess conditional lethalithy of NOMO1 cells grown in Human Plasma-Like Medium with dialyzed fetal bovine serum (HPLM+ds) (AID 1963878); further: nearly all actives have a fitted effect of over 35% in size; further: potency means the concentration at half of the fitted maximal effect
Procedure, shortened: as §1

[4] = Quantitative highthroughput screen to assess conditional lethalithy of P12 Ichikawa cells grown in Human Plasma-Like Medium with dialyzed fetal bovine serum (HPLM+ds) (AID 1963879); conditions: Potency: viability; further: nearly all actives have a fitted effect of over 35% in size; further: potency means the concentration at half of the fitted maximal effect; on viability: series mostly up to about 46 µM
Procedure, shortened: as §1

[5] = Quantitative highthroughput screen to assess conditional lethalithy of P12 Ichikawa cells grown in RPMI1640 with dialyzed fetal bovine serum (RPMI+ds) (AID 1963880); conditions: Potency: P12-Ichikawa viability; further: nearly all actives have a fitted effect of over 35% in size; further: potency means the concentration at half of the fitted maximal effect
Procedure, shortened: as §1

[6] = Quantitative highthroughput screen to assess conditional lethalithy of P12 Ichikawa cells grown in RPMI1640 with untreated serum (RPMI+s) (AID 1963881); conditions: Potency: viability
Procedure, shortened: as §1

[7] = Quantitative highthroughput screen to assess conditional lethalithy of SEM cells grown in RPMI1640 with unreated serum (RPMI+s) (AID 1963883); further: nearly all actives have a fitted effect of over 35% in size; further: potency means the concentration at half of the fitted maximal effect
Procedure, shortened: as §1

[8] = Quantitative highthroughput screen to assess conditional lethalithy of SEM cells grown in RPMI1640 with dialyzed fetal bovine serum (RPMI+ds) (AID 1963884); further: nearly all actives have a fitted effect of over 35% in size; further: potency means the concentration at half of the fitted maximal effect; on viability: series mostly up to about 46 µM
Procedure, shortened: as §1

[9] = Cellular viability qHTS for adrenocortical cancer (ACC) cell line SW-13 (AID 1963989); conditions: SW-13 ACC cells viability, CellTiter-Glo, 48 h; activity (max response): active compounds read low; further: nearly all actives have a fitted effect of over 65% in size; further: potency means the concentration at half of the fitted maximal effect;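 on activity (max response): cells grown in serum-free medium with ITS supplement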
Procedure, shortened: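 SW-13 cells in ITS-supplemented serum-free DMEM were plated overnight, then exposed for 48 h at 37C to compound titrations (up to 46 uM final). Viability was read by CellTiter-Glo luminescence; four-parameter logistic fits gave IC50 and efficacy.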

[10] = Cellular viability qHTS for adrenocortical cancer (ACC) cell line NCI-H295R (AID 1963990); further: nearly all actives have a fitted effect of over 60% in size; further: potency means the concentration at half of the fitted maximal effect
Procedure, shortened: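 Luminescent ATP read-out (CellTiter-Glo, 20 min RT) after 48 h drug exposure of NCI-H295R cells; a titration up to 46 uM final. Data normalized to doxorubicin (100% inhibition) and DMSO (0%); 4-parameter fit gives IC50, max response.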

[11] = Quantitative highthroughput screen to assess conditional lethalithy of SEM cells grown in Human Plasma-Like Medium with dialyzed fetal bovine serum (HPLM+ds) (AID 1963882); further: nearly all actives have a fitted effect of over 35% in size; further: potency means the concentration at half of the fitted maximal effect; on viability: series mostly up to about 46 µM
Procedure, shortened: as §1

SMILES | Potency [1] | Potency [2] | Potency [3] | Potency [4] | Potency [5] | Potency [6] | Potency [7] | Potency [8] | activity (max response) [9] | Potency [10] | Potency [11] | Potency [9]
OCCn1cc(-c2ccc3c(c2)CCC3=NO)c(-c2ccncc2)n1 | inactive | inactive | inactive | inactive | inactive | inactive | inactive | inactive | – | – | – | –
NS(=O)(=O)c1cc(C(=O)O)c(NCc2ccco2)cc1Cl | inactive | inactive | inactive | inactive | inactive | inactive | – | – | -1.8% | inactive | – | –
CC(C)c1onc(-c2c(Cl)cccc2Cl)c1COc1ccc(C=Cc2cccc(C(=O)O)c2)c(Cl)c1 | inactive | inactive | inactive | inactive | inactive | inactive | inactive | inactive | – | – | – | –
Nc1ccc(S(=O)(=O)Nc2ccnn2-c2ccccc2)cc1 | inactive | inactive | inactive | inactive | inactive | inactive | inactive | inactive | 3.92% | inactive | – | –
CS(=O)(=O)c1ccc(Oc2cc(F)cc(C#N)c2)c2c1[C@H](O)C(F)(F)C2 | inactive | inactive | inactive | inactive | inactive | inactive | – | – | 10.8% | inactive | – | –
O=C(O)C=Cc1ccc(Cn2ccnc2)cc1 | inactive | inactive | inactive | inactive | inactive | inactive | inactive | inactive | – | – | – | –
CCC(=C(CC)c1ccc(O)cc1)c1ccc(O)cc1 | inactive | inactive | inactive | inactive | inactive | – | inactive | – | – | – | inactive | –
CN1C[C@H]2c3ccccc3Oc3ccc(Cl)cc3[C@@H]2C1 | inactive | inactive | inactive | inactive | inactive | inactive | 26400 nM (active) | 23500 nM (active) | -18.3% | – | – | –
CC1=C(CC(=O)O)c2cc(F)ccc2C1=Cc1ccc(S(C)=O)cc1 (centres undefined) | inactive | inactive | inactive | inactive | inactive | – | inactive | – | 10.2% | inactive | inactive | –
COc1cc(Cl)cn2c(-c3cccc(NC4CNC4)n3)cnc12 | inactive | inactive | inactive | inactive | inactive | inactive | inactive | inactive | – | – | – | –
O=C(O)[C@@H](c1ccc(OCc2ccc3ccccc3n2)cc1)C1CCCC1 | inactive | inactive | inactive | inactive | inactive | inactive | inactive | – | -1.81% | inactive | – | –
NC(=O)c1cccc(N)c1 | inactive | inactive | inactive | inactive | inactive | inactive | – | – | -2.32% | inactive | – | –
Clc1ccc(CCC(Cn2ccnc2)Sc2c(Cl)cccc2Cl)cc1 (centres undefined) | inactive | inactive | inactive | inactive | inactive | – | – | – | – | – | inactive | –
C[C@H](Cn1cnc2c(N)ncnc21)OCP(=O)(O)O | inactive | inactive | inactive | inactive | inactive | inactive | inactive | inactive | – | – | – | –
CC[C@@H]1C=C(C)C[C@H](C)C[C@H](OC)[C@H]2O[C@@](O)(C(=O)C(=O)N3CCCC[C@@H]3C(=O)O[C@H](C(C)=C[C@@H]3CC[C@H](Cl)[C@H](OC)C3)[C@H](C)[C@@H](O)CC1=O)[C@H](C)C[C@H]2OC | inactive | inactive | inactive | inactive | inactive | inactive | inactive | 1480 nM (active) | – | – | – | –
Cc1cc(SCc2sc(-c3ccc(C(F)(F)F)cc3)nc2C)ccc1OCC(=O)O | inactive | inactive | inactive | inactive | inactive | inactive | – | – | – | inactive | – | –
CCN(C(=O)c1c(O)c2c(Cl)cccc2n(C)c1=O)c1ccccc1 | 1660 nM (active) | 2640 nM (active) | 1320 nM (active) | 3320 nM (active) | 1660 nM (active) | – | 332 nM (active) | 418 nM (active) | – | – | 590 nM (active) | 7940 nM (active)
CCOc1cc2ncc(C#N)c(Nc3ccc(F)c(Cl)c3)c2cc1NC(=O)C=CCN(C)C | 16600 nM (active) | 7430 nM (active) | 4690 nM (active) | 3720 nM (active) | 5260 nM (active) | – | 418 nM (active) | 743 nM (active) | – | – | 1320 nM (active) | –
NS(=O)(=O)c1ccc(NC2=CC(=O)c3ccccc3C2=O)cc1 | inactive | inactive | inactive | inactive | inactive | inactive | – | – | -24.7% | 3980 nM (active) | – | –
CC(=O)SC[C@@H](C)C(=O)N1CCC[C@H]1C(=O)N[C@@H](Cc1ccccc1)C(=O)O | inactive | inactive | inactive | inactive | inactive | inactive | inactive | inactive | 16.6% | inactive | – | –
